This is part of a sample that, as a whole, favours compounds with a hit. Of some 83,000 tested, about 20% had one in any assay.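 Step 1: grow cells in 96-well plates. Step 2: add test compound at a single concentration. Step 3: incubate 48 h. Step 4: record percent growth.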 A number with no mark means an inactive call. Activity calls are given as the source filed them. How the source made its calls: active means growth percent below 10; inactive means the rest.
system: RPMI-8226 leukemia; test: NCI-60 one-dose screen, 48 h (100 = growth as untreated, 0 = no growth, -100 = all killed); conditions: 10 µM

| Compound | growth |
| --- | --- |
| Clc1cccc(-c2nc(-c3cccs3)no2)c1 | 93.7% |
| CCCCCCCCCCCCCCCCCCOCC(COCCOCC[N+]1(CCCCCC(=O)[O-])CCCC1)Oc1ncccn1 (stereo not given) | 2.22% (active) |
| CC/C(=N\N=C(/CC)c1ccc(Br)cc1)c1ccc(Br)cc1 | 93.9% |
| O=C1OCC2=C1C(c1ccc(Cl)c(Cl)c1)c1cc3c(cc1N2CCO)OCCO3 (stereo not given) | 18.7% |
| COc1cc2nc(Nc3cccc(NC(C)=O)c3)nc(N)c2cc1OC | 55.7% |
| Cc1nc2ccc(CN(C)c3ccc(C(=O)N[C@@H](CCC(=O)O)C(=O)O)s3)cc2c(=O)[nH]1 | 56.6% |
| CCCCCCCCN(CCCCCCCC)CCCCCCCCCN1CCCc2cc(OC)ccc21 | 65.9% |
| Nc1ncnc2[nH]c(=O)[nH]c12 | 195% |
| COc1ccc2c(c1)sc1nc(-c3ccccc3)c(-c3cccnc3)n12 | 79% |
| C=C(Cl)[C@@](Cl)(CBr)CC[C@@H](Br)C(C)(C)Cl | -59.4% (active) |
| C[N+](C)(C)c1ncnc2nc[nH]c12 | 103% |
| COC(=O)[C@@H]1[C@H](O)[C@H](C)[C@H](O)[C@@](C)(O)/C=C\C=C(C)C(=O)Nc2c(C)c(OC(C)=O)c3c(c2O)C(=O)C(C)=C2OCOC(=C23)C(C)=C[C@@](C)(O)[C@H](O)[C@@H](C)[C@H]1OC(C)=O | -13.2% (active) |

system: OVCAR-8 ovarian; test: as above; conditions: 10 µM

| Compound | growth |
| --- | --- |
| CCN(CC)CCNc1ccc(CO)c2oc3cc(Cl)ccc3c(=O)c12 | 59.4% |
| O=C(O)C(SC(C(=O)O)c1ccccc1)c1ccccc1 (stereo not given) | 110% |
| COc1ccc(-c2nc3ccccn3c2-c2nnc(-c3cc(OC)c(OC)c(OC)c3)o2)cc1 | 35.5% |
| Cc1ccc(-c2nc(/C=C3/C(=O)N(C)c4ccc(F)cc43)c3ccccn23)cc1 | 99.3% |
| CCN(CC)CCSCCCNc1c2ccc(Cl)cc2nc2ccc(OC)cc12 | -29.3% (active) |
| NC1=NC(=O)C(c2ccccc2)(c2ccccc2)S1 | 107% |
| CCCN(CCC)CCC(O)c1cc2c(c3ccccc13)CCCC2 (stereo not given) | 102% |
| COc1ccc2c(c1)/C(=C\c1c[nH]c3ccc(OC)cc13)C(=O)N2 | 59.7% |
| Nc1ccn(C2CC(O)C(CO)O2)c(=O)n1 (stereo not given) | 106% |
| C=C(C(=O)c1ccccc1)C(NC(C)(C)C)c1ccccc1 (stereo not given) | -32% (active) |
| COc1ccc2nc3ccccc3c(NCCNCC(C)O)c2c1 (stereo not given) | -2.99% (active) |
| O=C(CC(C(=O)c1ccccc1)N1CCOCC1)c1ccccc1 (stereo not given) | 97.3% |
| NC(=O)SCC(=O)Nc1ccc(S(N)(=O)=O)cc1 | 104% |
| CCCCN(CCCC)CCCCCCCCC(O)c1cc2ccccc2c2ccccc12 (stereo not given) | 49.4% |
| COc1ccc2nc3cc(Cl)ccc3c(NCCNCC(C)O)c2c1 (stereo not given) | 17.1% |
| Clc1cccc(-c2nc(-c3cccs3)no2)c1 | 107% |
| CC/C(=N\N=C(/CC)c1ccc(Br)cc1)c1ccc(Br)cc1 | 116% |
| O=C1OCC2=C1C(c1ccc(Cl)c(Cl)c1)c1cc3c(cc1N2CCO)OCCO3 (stereo not given) | 27.7% |
| COc1cc2nc(Nc3cccc(NC(C)=O)c3)nc(N)c2cc1OC | 99% |
| CCCCCCCCN(CCCCCCCC)CCCCCCCCCN1CCCc2cc(OC)ccc21 | 101% |
| Nc1ncnc2[nH]c(=O)[nH]c12 | 93.3% |
| COc1ccc2c(c1)sc1nc(-c3ccccc3)c(-c3cccnc3)n12 | 104% |
| C[N+](C)(C)c1ncnc2nc[nH]c12 | 102% |

From PubChem BioAssay (NCI)
